The record followed here is publication PMC7862700, “An all-to-all approach to the identification of sequence-specific readers for epigenetic DNA modifications on cytosine”.

Assay in all cases: DAPPL (digital affinity profiling via proximity ligation, sequencing); 10 mM Tris-HCl pH 7.5, 50 mM NaCl, 1 mM DTT, 4% glycerol, room temperature, 30 min; GST-TFs on glutathione beads, 16-mer random dsDNA library, 0.1% formaldehyde crosslink after washing; high values mean tight binding
The target in assay [1] is T1, FEV (Homo sapiens, UniProt Q99581 1-238).
T1 sequence: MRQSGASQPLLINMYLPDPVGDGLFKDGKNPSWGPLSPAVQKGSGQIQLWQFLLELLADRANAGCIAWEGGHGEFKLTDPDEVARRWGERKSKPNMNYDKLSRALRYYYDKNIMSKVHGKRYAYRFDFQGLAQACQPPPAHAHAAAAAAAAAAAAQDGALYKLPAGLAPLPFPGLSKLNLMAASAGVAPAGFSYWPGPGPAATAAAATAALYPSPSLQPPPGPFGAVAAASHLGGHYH
The conditions noted are these: protein: recombinant; tags: N-terminal GST; dsDNA, one strand shown. A digest of the protocol:
(§1)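 In yeast, human transcription factors were expressed with a GST fusion, then pulled down on glutathione beads and given DNA barcodes. Pooled with a tag-only sample, they were exposed to 200 nmole of a 16-mer random double-stranded DNA library (Tris/NaCl/DTT/glycerol buffer, room temperature, 30 min), washed, crosslinked with 0.1% formaldehyde, proximity-ligated using BsaI/T4 ligase for 1 h at 37 °C, PCR-amplified and read on an Illumina NextSeq500. Each hexamer's frequency of reads for a factor, divided by the matching frequency for the tag-only sample, gives the binding signal.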

Assay [2] addresses ETV5 (Homo sapiens, UniProt P41161 1-510). The settings on record: protein: recombinant; tags: N-terminal GST; dsDNA, one strand shown. A digest of the protocol:
as §1

Assay [3] concerns the target HSF1 (Homo sapiens, UniProt Q00613 1-529). The settings on record: protein: recombinant; tags: N-terminal GST; chain copies: 3; dsDNA, one strand shown. A digest of the protocol:
as §1

The target of assay [4] is T2, SPIC (Homo sapiens, UniProt Q8N5J4 1-248).
T2 sequence: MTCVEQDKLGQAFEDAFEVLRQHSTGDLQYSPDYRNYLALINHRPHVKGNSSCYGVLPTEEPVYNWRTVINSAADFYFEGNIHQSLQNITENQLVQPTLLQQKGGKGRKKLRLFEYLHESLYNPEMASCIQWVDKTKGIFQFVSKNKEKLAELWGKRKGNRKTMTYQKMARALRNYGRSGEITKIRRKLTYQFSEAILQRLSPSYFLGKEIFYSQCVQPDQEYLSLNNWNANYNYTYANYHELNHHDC
The conditions noted are these: protein: recombinant; tags: N-terminal GST; dsDNA, one strand shown. A digest of the protocol:
as §1

Assay [5] has as its target ELF4 (Homo sapiens, UniProt Q99607 1-663). The conditions noted are these: protein: recombinant; tags: N-terminal GST; dsDNA, one strand shown. In outline:
as §1

In assay [6] the target is T3, ELK4 (Homo sapiens, UniProt P28324-2 1-405).
T3 sequence: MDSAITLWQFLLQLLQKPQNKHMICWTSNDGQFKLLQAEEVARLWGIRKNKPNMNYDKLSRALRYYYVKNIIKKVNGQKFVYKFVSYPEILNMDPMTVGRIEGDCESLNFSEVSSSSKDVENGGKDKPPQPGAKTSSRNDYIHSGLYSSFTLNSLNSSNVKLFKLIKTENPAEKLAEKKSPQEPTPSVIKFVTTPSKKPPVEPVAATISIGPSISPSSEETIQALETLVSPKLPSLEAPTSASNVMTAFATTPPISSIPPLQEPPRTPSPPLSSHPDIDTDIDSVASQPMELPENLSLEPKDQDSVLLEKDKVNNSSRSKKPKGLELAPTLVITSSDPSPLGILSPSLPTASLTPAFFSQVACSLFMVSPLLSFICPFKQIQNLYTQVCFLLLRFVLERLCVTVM
The conditions noted are these: protein: recombinant; tags: N-terminal GST; dsDNA, one strand shown. In outline: as §1

Assay [7] addresses T4, ETV2 (Homo sapiens, UniProt O00321 1-342).
T4 sequence: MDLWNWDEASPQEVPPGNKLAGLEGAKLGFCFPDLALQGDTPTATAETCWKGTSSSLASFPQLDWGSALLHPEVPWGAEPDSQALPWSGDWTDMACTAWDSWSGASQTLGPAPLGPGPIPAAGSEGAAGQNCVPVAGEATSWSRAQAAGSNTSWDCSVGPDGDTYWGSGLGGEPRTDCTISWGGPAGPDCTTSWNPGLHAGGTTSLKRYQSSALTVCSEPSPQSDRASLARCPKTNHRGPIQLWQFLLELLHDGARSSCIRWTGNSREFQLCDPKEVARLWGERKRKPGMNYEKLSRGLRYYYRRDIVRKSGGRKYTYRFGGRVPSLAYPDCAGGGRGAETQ
The settings on record: protein: recombinant; tags: N-terminal GST; dsDNA, one strand shown. In outline:
as §1

The target in assay [8] is T5, ELF3 (Homo sapiens, UniProt P78545 1-371).
T5 sequence: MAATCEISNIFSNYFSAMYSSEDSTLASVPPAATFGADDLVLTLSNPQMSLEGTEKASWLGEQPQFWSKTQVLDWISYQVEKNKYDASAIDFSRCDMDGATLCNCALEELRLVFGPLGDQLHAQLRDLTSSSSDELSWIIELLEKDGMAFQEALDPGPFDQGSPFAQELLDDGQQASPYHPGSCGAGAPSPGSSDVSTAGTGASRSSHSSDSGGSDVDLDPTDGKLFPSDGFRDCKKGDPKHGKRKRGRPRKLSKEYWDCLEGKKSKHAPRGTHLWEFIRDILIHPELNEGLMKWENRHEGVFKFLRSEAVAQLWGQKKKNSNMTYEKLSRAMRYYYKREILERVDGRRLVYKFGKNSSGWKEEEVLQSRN
The settings on record: protein: recombinant; tags: N-terminal GST; dsDNA, one strand shown. In outline:
as §1

Assay [9] concerns the target CRX (Homo sapiens, UniProt O43186 1-299). The settings on record: protein: recombinant; tags: N-terminal GST; dsDNA, one strand shown. In outline: as §1
Assay [10] deals with ETV1 (Homo sapiens, UniProt P50549 1-477). The conditions noted are these: protein: recombinant; tags: N-terminal GST; dsDNA, one strand shown. A digest of the protocol: as §1
The target of assay [11] is T6, ERF (Homo sapiens, UniProt P50548 1-548).
T6 sequence: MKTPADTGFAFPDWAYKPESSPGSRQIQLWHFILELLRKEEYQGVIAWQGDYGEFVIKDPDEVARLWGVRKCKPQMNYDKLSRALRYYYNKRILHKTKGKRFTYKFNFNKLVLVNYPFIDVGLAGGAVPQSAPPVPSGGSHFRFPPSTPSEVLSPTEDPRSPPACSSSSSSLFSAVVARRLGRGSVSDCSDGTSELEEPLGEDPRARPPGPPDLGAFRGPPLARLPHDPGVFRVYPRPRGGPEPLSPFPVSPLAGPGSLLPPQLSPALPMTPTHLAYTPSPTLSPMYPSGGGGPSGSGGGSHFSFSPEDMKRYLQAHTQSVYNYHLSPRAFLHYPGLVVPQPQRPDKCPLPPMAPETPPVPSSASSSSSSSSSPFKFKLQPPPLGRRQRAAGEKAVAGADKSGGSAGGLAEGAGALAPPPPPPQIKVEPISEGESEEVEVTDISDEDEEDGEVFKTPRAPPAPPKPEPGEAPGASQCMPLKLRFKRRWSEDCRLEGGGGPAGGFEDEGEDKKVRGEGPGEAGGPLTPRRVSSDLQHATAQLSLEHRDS
The conditions noted are these: protein: recombinant; tags: N-terminal GST; dsDNA, one strand shown. A digest of the protocol: as §1

Assay [12] deals with T7, ETV3L (Homo sapiens, UniProt Q6ZN32 1-361).
T7 sequence: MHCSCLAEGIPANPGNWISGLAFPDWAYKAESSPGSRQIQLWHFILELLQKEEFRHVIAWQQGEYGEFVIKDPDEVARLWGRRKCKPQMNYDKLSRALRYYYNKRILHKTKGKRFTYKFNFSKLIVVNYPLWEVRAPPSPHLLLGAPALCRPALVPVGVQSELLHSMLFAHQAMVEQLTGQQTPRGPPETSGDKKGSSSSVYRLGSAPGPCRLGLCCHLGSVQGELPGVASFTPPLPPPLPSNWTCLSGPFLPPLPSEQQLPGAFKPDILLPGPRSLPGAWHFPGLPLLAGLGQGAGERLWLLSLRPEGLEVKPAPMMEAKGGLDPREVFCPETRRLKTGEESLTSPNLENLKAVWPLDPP
The conditions noted are these: protein: recombinant; tags: N-terminal GST; dsDNA, one strand shown. In outline: as §1

Assay [13] addresses T8, ETS2 (Homo sapiens, UniProt P15036 1-469).
T8 sequence: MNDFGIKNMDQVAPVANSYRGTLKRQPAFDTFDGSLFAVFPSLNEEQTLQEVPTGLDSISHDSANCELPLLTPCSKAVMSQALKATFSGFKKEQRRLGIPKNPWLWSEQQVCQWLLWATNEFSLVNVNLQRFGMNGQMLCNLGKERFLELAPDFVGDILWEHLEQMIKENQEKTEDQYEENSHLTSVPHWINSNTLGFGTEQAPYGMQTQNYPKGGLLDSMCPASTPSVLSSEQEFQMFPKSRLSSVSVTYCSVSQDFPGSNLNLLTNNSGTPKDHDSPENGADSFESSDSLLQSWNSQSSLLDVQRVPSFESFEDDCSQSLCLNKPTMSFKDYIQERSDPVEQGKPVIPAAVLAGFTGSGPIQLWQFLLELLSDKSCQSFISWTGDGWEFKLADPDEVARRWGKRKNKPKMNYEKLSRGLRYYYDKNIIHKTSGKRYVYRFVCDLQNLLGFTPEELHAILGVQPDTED
The conditions noted are these: protein: recombinant; tags: N-terminal GST; dsDNA, one strand shown. In outline: as §1

Assay [14] has as its target T9, SPDEF (Homo sapiens, UniProt O95238 1-335).
T9 sequence: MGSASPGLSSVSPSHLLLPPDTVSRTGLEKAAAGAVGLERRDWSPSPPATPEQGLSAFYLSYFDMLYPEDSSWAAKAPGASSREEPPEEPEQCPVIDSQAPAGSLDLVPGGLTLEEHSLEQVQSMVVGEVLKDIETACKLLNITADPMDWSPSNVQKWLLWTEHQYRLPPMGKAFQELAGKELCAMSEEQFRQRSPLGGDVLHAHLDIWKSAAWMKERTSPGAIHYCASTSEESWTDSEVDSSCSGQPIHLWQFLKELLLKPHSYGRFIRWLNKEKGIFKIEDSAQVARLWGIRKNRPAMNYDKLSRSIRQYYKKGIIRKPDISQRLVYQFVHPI
The conditions noted are these: protein: recombinant; tags: N-terminal GST; dsDNA, one strand shown. In outline:
as §1

For assay [15], the target named is T10, ETV7 (Homo sapiens, UniProt Q9Y603 1-341).
T10 sequence: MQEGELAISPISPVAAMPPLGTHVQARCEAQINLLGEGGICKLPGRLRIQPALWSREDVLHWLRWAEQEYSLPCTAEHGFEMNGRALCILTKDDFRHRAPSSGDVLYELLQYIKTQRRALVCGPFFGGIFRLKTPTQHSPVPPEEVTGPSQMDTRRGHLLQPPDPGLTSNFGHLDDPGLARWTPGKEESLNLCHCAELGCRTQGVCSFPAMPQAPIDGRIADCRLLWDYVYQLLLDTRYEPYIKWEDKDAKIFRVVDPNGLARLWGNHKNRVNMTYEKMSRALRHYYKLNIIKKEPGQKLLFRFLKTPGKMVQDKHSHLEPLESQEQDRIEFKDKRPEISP
The conditions noted are these: protein: recombinant; tags: N-terminal GST; dsDNA, one strand shown. In outline: as §1

Assay [16] has as its target T11, ELF5 (Homo sapiens, UniProt Q9UKW6-2 1-255).
T11 sequence: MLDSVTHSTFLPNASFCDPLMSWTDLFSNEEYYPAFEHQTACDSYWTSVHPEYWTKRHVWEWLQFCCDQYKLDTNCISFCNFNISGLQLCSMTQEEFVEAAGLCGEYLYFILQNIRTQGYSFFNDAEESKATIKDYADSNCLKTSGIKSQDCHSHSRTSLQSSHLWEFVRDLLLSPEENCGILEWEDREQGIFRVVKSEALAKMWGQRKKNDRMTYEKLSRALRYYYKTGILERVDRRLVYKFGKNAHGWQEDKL
The conditions noted are these: protein: recombinant; tags: N-terminal GST; dsDNA, one strand shown. A digest of the protocol:
as §1

Assay [17] addresses T12, ETV3 (Homo sapiens, UniProt P41162-2 1-143).
T12 sequence: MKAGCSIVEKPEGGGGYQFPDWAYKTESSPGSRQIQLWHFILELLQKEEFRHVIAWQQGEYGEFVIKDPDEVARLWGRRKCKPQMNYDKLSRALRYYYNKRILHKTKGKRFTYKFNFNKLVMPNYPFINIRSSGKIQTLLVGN
The conditions noted are these: protein: recombinant; tags: N-terminal GST; dsDNA, one strand shown. A digest of the protocol: as §1

Assay [18] deals with ETV6 (Homo sapiens, UniProt P41212 1-452). The conditions noted are these: protein: recombinant; tags: N-terminal GST; dsDNA, one strand shown. A digest of the protocol: as §1
Sequence of ETV6 (P41212 whole entry): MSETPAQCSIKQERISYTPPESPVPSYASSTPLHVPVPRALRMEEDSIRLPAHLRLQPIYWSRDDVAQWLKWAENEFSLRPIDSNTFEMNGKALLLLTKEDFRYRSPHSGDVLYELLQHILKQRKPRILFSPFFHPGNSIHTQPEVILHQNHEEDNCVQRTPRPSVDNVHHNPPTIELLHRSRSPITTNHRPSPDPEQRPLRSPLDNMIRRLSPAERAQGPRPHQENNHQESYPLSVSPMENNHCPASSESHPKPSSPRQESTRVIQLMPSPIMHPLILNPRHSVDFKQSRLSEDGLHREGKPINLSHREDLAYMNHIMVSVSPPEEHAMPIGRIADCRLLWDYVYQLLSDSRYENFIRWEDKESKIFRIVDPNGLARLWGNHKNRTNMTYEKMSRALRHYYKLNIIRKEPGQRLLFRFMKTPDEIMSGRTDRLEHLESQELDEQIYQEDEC

Sequence of HSF1 (Q00613 whole entry): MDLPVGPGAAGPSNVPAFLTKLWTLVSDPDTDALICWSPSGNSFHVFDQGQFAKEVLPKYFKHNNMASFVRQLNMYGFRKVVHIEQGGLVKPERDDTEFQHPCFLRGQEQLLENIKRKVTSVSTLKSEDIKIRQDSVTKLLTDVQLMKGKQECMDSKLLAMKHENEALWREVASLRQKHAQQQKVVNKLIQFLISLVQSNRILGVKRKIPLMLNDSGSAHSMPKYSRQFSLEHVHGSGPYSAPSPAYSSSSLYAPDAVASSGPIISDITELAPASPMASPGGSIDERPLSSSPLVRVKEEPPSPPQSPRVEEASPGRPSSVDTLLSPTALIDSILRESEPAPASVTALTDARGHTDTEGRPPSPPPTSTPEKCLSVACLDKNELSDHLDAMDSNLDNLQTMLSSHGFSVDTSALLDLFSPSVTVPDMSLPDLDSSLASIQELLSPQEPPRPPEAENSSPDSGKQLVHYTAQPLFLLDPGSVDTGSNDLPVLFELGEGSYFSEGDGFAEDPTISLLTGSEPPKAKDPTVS
Sequence of ELF4 (Q99607 whole entry): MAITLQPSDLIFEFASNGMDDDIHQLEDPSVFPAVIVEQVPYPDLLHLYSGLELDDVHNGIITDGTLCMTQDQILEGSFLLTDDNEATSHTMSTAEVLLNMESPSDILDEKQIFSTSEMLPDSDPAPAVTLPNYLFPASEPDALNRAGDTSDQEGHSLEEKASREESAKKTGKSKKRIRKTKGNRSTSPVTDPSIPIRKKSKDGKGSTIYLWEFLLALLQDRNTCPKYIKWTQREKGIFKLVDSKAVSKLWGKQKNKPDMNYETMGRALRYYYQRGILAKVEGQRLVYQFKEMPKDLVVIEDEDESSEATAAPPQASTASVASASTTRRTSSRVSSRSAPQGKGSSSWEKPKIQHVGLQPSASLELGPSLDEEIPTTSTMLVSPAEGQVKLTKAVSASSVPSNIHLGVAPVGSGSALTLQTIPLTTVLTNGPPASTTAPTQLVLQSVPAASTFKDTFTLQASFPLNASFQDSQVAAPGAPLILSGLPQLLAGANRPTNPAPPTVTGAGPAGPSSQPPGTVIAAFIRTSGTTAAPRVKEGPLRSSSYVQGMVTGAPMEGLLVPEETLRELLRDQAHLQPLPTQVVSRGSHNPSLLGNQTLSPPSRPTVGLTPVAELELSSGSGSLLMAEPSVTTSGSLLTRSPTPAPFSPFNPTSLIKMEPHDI
Sequence of CRX (O43186 whole entry): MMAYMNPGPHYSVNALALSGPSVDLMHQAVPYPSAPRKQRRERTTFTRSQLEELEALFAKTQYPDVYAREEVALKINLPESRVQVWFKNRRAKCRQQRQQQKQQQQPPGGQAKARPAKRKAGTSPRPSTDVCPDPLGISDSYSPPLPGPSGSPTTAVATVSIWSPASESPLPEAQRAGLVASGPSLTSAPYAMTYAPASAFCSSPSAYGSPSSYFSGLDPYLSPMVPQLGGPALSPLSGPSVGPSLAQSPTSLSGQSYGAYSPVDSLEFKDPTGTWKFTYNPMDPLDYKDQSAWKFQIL
Sequence of ETV1 (P50549 whole entry): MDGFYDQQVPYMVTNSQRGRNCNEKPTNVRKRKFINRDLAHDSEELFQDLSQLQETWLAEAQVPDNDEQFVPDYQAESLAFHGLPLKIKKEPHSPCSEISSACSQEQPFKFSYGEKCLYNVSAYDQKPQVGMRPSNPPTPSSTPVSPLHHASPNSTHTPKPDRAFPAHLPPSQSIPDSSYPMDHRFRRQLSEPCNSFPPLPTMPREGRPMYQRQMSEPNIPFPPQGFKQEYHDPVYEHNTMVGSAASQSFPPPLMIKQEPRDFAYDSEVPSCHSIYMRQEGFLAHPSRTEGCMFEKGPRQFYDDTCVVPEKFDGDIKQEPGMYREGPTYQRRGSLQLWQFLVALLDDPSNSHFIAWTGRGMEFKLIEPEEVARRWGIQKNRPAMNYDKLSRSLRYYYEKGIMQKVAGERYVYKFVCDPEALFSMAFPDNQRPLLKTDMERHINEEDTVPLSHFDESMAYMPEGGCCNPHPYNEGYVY
Sequence of ETV5 (P41161 whole entry): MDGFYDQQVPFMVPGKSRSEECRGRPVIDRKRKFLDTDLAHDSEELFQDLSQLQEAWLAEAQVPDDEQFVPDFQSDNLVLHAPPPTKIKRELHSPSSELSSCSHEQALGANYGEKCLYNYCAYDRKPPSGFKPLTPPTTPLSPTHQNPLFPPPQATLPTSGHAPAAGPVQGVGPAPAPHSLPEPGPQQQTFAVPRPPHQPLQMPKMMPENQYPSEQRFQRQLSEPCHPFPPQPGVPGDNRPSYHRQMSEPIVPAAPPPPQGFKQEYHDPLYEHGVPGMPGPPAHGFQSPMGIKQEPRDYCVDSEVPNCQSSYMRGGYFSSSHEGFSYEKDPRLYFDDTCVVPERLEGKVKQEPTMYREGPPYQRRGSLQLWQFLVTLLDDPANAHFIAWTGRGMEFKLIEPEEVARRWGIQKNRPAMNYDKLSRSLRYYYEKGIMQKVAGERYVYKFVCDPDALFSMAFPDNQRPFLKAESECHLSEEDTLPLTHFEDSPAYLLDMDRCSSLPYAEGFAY

As to AGCTTA, the binding signal in assay [1] is 1.06 fold enrichment (6-mer frequency, TF over GST control); in [2], 1.07 fold enrichment (6-mer frequency, TF over GST control); in [3], 1.94 fold enrichment (6-mer frequency, TF over GST control); in [4], 1.12 fold enrichment (6-mer frequency, TF over GST control); in assay [5], 1.11 fold enrichment (6-mer frequency, TF over GST control); in [6], 1.08 fold enrichment (6-mer frequency, TF over GST control). For the same sequence, the binding signal is 1.14 fold enrichment (6-mer frequency, TF over GST control) in [7]; 1.23 fold enrichment (6-mer frequency, TF over GST control) in assay [8]; 3.13 fold enrichment (6-mer frequency, TF over GST control) in [9]; 1.23 fold enrichment (6-mer frequency, TF over GST control) in assay [10]; 1.2 fold enrichment (6-mer frequency, TF over GST control) in assay [11]; 1.08 fold enrichment (6-mer frequency, TF over GST control) in assay [12]. The binding signal in assay [13] is 1.15 fold enrichment (6-mer frequency, TF over GST control); in [14], 1.17 fold enrichment (6-mer frequency, TF over GST control); in [15] it was 1.15 fold enrichment (6-mer frequency, TF over GST control); in [16], 1.08 fold enrichment (6-mer frequency, TF over GST control); in [17], 1.17 fold enrichment (6-mer frequency, TF over GST control); in [18], 1.05 fold enrichment (6-mer frequency, TF over GST control).
